Laboratory results as given in PubChem BioAssay AID463 (The Scripps Research Institute Molecular Screening Center, 2006).
Hit rate of the full screen: of about 56,000 compounds, about 710 (1.3%) were called active. The full list was thinned out, with actives kept by preference. Unmarked numbers belong to inactive results.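 Rule for the calls: active = inhibition above the mean inhibition of all tested compounds plus 3 SD (cut at about 28% in these data); inactive = the rest.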

assay: cytotoxicity toward Jurkat T cells, primary screen, cytotoxicity control, cell-based, Jurkat E6.1, 60K MLSMR library (AID 463); conditions: Jurkat E6.1 viability, ATP luminescence, 48 h; at 4 µM; active compounds read high

SMILES | inhibition
Cc1oc(C)c(C(=O)NCCCC(=O)O)c1C(=O)NCCCC(=O)O | -3.9%
Cc1cccc(NC(=O)c2ccccc2NC(=O)C(C)(C)C)n1 | 2.6%
CCOC(=O)N1CCN(C(=O)C2CC(c3ccc(F)cc3)=NO2)CC1 (stereo unspecified) | -1.7%
O=S(=O)(Nc1ccc2nc(-c3ccco3)[nH]c2c1)c1ccccc1 | 4.2%
CS(=O)(=O)c1ccc2nc(NC(=O)C3CCCCC3)sc2c1 | 5.6%
CCOc1cc(N2CCOCC2)c(OCC)cc1NC(=O)COc1cccc2cccnc12 | 37.5% (active)
COc1ccc(OCC(=O)N2CCOCC2)cc1 | -4.3%
CCOC(=O)Cc1csc(NC(=O)CN(C)S(=O)(=O)c2ccc3c(c2)CCC(=O)N3)n1 | -0.9%
CCOC(=O)CNC(=O)CSc1nnnn1-c1cc(C)ccc1C | -1.2%
CC(C)C1N=C2c3ccccc3N=C(SCC(=O)c3ccc(O)c(O)c3)N2C1=O (stereo unspecified) | 50.8% (active)
CN(C)c1ccnc2sc3c(=O)n(Cc4ccccc4)cnc3c12 | 14.6%
CC(=O)Oc1cccc(N2C(=O)C3CC=C(Cl)CC3C2=O)c1 (stereo unspecified) | -1.4%
COc1ccc(NS(=O)(=O)c2ccc(NC(C)=O)cc2)cc1OC | 31.3% (active)
COc1ccc(-c2cc(C(F)(F)F)n3nc(C(=O)N4CCOCC4)c(Cl)c3n2)cc1 | -9.2%
COc1ccc(OC)c(N=Cc2c(O)[nH]c3ccccc23)c1 | -1%
CCCOC(=O)c1[nH]c2c(c1C)C(=O)CC(c1cc(OC)c(OC)c(OC)c1)C2 (stereo unspecified) | 45.9% (active)
CCOc1ccccc1C(=O)NCCCn1ccnc1 | 9.7%
COc1cc(NS(=O)(=O)c2ccc(NC(C)=O)cc2)cc(OC)c1 | 37.3% (active)
CCN(CC)S(=O)(=O)c1cccc(C(=O)Nc2ccccc2)c1 | 29.7% (active)
COc1ccc(N(Cc2cc3cc(OC)ccc3[nH]c2=O)S(C)(=O)=O)cc1 | 8.7%
O=C(Cn1cnc2c(cnn2-c2ccc(F)cc2)c1=O)NCCc1ccccc1 | -3%
CCC(=O)Nc1ccc(C(=O)Nc2ccc3c(c2)C(=O)N(CC2CCCO2)C3=O)cc1 (stereo unspecified) | -3.3%
CC1CCN(C(=O)Cn2cc(C(=O)c3ccco3)c3ccccc32)CC1 | 2.8%
Cc1ccc(OCC(=O)Nc2ccc(-c3nc4ncccc4o3)cc2)cc1 | -9.9%

SMILES | inhibition
N#Cc1nc(-c2ccc(OCc3ccccc3)cc2)oc1NCCCN1CCOCC1 | -3.2%
C=CCNC(=O)CCCOc1cccc(C)c1 | 4.8%
CCOC(=O)CSc1nnc(CNc2nc(-c3ccccc3)cs2)n1C | 0%
Cc1cc(Nc2cccc(F)c2)n2ncnc2n1 | 0.2%
Cc1ccccc1OCC(=O)Nc1ccc(N2CCN(C(=O)C(C)C)CC2)c(Cl)c1 | 30.2% (active)
O=C(CSc1nc2c(cnn2-c2ccc(F)cc2)c(=O)[nH]1)N1CCCCCC1 | 2.5%
CC1CN(c2cc(=O)n(-c3cccc(Br)c3)c(=O)[nH]2)CC(C)O1 (stereo unspecified) | 1.2%
COc1nc(Oc2ccc(=O)n(C)n2)nc(N(C)C)n1 | 4.9%
Cc1cc(N(C)C)cc(C)[n+]1[O-] | -7.1%
CCn1nnc(NC(=O)c2cc(Cl)c(OC)c(Cl)c2)n1 | -2%
O=C(Nc1ccc2c(c1)OCCO2)c1ccncc1 | 3.8%
CCOC(=O)c1c(-c2ccc(C)cc2C)csc1NC(=O)CSc1nnnn1C | 28.5% (active)
CCOc1ccc2nc(SC(CC)C(=O)Nc3cc(C)on3)sc2c1 (stereo unspecified) | 1%
COc1ccc(OCc2cccc(C(=O)N3CCCC3)c2)cc1 | -5.2%
CCOC(=O)c1cnc(SCC(=O)NCc2ccco2)nc1N | -0.1%
CC(=O)Nc1ccc(S(=O)(=O)Nc2cccc(NC(=O)C(C)(C)C)c2)cc1 | 7.9%
Cc1cc(C)nc(NC(=O)C(C)N2C(=O)c3ccccc3C2=O)n1 (stereo unspecified) | -2.7%
Cc1nc(CNS(=O)(=O)c2cccnc2)cs1 | 2.3%
CCOc1cc(-c2noc(CCC(=O)N3CCOCC3)n2)ccc1OC | -6.2%
O=C(O)CCSc1nnc(-c2ccccc2)n1-c1ccccc1 | -2.8%
COc1cccc(OC)c1C(=O)Nc1nnc(C(C)C)s1 | 5.1%
COC(=O)C1C(=O)c2c([nH]c(C(=O)OCCSC)c2C)CC1C (stereo unspecified) | -3.9%
CC1COC2C(O1)N(S(C)(=O)=O)CCN2S(C)(=O)=O (stereo unspecified) | -1.8%
COCCn1c(SCC(=O)Nc2cc(Cl)ccc2OC)nc2c(c1=O)SC(C)C2 (stereo unspecified) | 6.8%

SMILES | inhibition
CCOc1ccc(-c2nnc3ccc(SC)nn23)cc1 | 0.4%
O=C(Nc1nc(-c2ccc3c(c2)OCO3)cs1)c1ccncc1 | 44% (active)
CCOc1cccc(-c2nnc3sc(COc4ccc(OC)cc4)nn23)c1 | -3%
COc1ccc(CCNC(=O)CCCCn2c(=O)[nH]c3ccccc3c2=O)cc1OC | -5.9%
C=CCSc1nc2c(c(=O)[nH]1)C(C(C)C)C(C#N)=C(N)O2 (stereo unspecified) | 0.8%
Cc1cccc(-n2c(N)c(C(=O)N3CCN(C)CC3)sc2=S)c1 | 2.6%
Cc1cccc(-n2c(O)c(C=Nc3ccccc3N)c(=O)[nH]c2=O)c1 | 46.2% (active)
CN1CCN(c2ccc(NC(=O)COc3ccc(Cl)cc3Cl)cc2)CC1 | -0.1%
CC(=O)c1ccc(Oc2cc(C)nc(-n3nc(C)cc3C)n2)cc1 | 97.7% (active)
CC(=O)Nc1cccc(Oc2cc(C#N)c(C#N)cc2N2CCOCC2)c1 | 1.2%
CNC(=O)CSc1nnnn1-c1ccc(C)cc1C | -4.9%
COCCNCCOCCOc1cccc(OC)c1 | 5.4%
Cc1cc(C)n(-c2ccc(Cl)c(C(=O)O)n2)n1 | -4.6%
C=C(C)COc1ccc(-c2n[nH]c(C)c2-c2ccccc2OC)c(O)c1 | 5.8%
COc1ccc(-n2nnc3c(=O)n(CC(=O)OCc4ccccc4)cnc32)cc1 | 7%
CN(C)S(=O)(=O)c1cccc(C(=O)Nc2cccnc2)c1 | -3%
COc1ccc(Cn2nnc3c(=O)[nH]c(C4CCN(C(=O)c5ccccc5Cl)CC4)nc32)cc1 | -2.8%
OCCNCCCCOc1ccccc1F | 3%
O=C(CS(=O)(=O)c1cn(Cc2ccc(Cl)cc2)c2ccccc12)N1CCOCC1 | 5.9%
CN(Cc1ccccc1)C(=O)CCNC(=O)Cn1cnc2ccccc2c1=O | 7.8%
Cc1cnc(C(=O)OCC(=O)Nc2ccc(Cl)cc2Cl)cn1 | 7.4%
CC(=O)N1CCN(C(=O)c2cccc(S(=O)(=O)Nc3ccc(C)cc3)c2)CC1 | -0.6%
COc1ccc(C(=O)Nc2ccc(S(=O)(=O)Nc3onc(C)c3C)cc2)cc1OC | -3.3%
CCOc1ccc(Cn2nnc(C(=O)NCc3ccccc3)c2N)cc1 | 2.3%

SMILES | inhibition
CCOC(=O)c1cnc(-n2nc(C)cc2C)nc1Nc1cccc(C(C)=O)c1 | 2.3%
COc1ccc(-c2n[nH]c(C)c2-c2ccc(OC)c(OC)c2)c(O)c1 | 52% (active)
CCC(c1nnnn1Cc1ccccc1)N(Cc1cc2cc(OC)ccc2[nH]c1=O)CC1CCCO1 (stereo unspecified) | -4.6%
CCC(=O)Nc1ccc2c(c1)nc(CCN1CCN(C)CC1)n2C | 7.5%
Cc1ccc(S(=O)(=O)C2(S(=O)(=O)c3ccc(C)cc3)CCCC2)cc1 | 84% (active)
Cn1c(=O)cc(OCCCC(=O)N2CCN(Cc3ccc4c(c3)OCO4)CC2)c2ccccc21 | 1.1%
COc1ccc2[nH]c3ccc(OC)cc3c2c1 | -4.4%
CCCc1[nH]nc2c1C(c1ccc(OC(=O)c3ccco3)cc1)C(C#N)=C(N)O2 (stereo unspecified) | 0.7%
CCOC(=O)c1[nH]c2c(c1C)C(=O)CC(c1ccc(N(C)C)cc1)C2 (stereo unspecified) | 1%
CC(=O)Oc1ccc2c(C)c(CC(C)O)c(=O)oc2c1 (stereo unspecified) | -1.3%
CC1CCCCN1S(=O)(=O)c1ccc(C(=O)Nc2nnc(-c3cccs3)o2)cc1 (stereo unspecified) | 101% (active)
O=S(=O)(NCC1CCCO1)c1ccc2ccccc2c1 (stereo unspecified) | -0.5%
CCCc1[nH]nc2c1C(c1ccc(Br)s1)C(C#N)=C(N)O2 (stereo unspecified) | 29.4% (active)
O=C(Oc1cccnc1)c1cc2ccccc2oc1=O | 4.5%
Nc1nonc1-c1nc2ccccc2n1CCC(=O)O | 1.7%
COc1c(C)cccc1C(=O)Nc1cc(Cl)ccc1N1CCOCC1 | -1%
CC(Nc1nc(N2CCCC2)nc2ccccc12)c1ccccc1 (stereo unspecified) | 4.2%
Cc1nc(CNS(=O)(=O)c2ccc(Oc3ccccc3)cc2)cs1 | 35.6% (active)
CCOC(=O)CSC1=C(C#N)C(c2ccco2)C(C(=O)OCc2ccccc2)=C(C)N1 (stereo unspecified) | 7.5%
O=C(Nc1ccccc1C(F)(F)F)c1cc(-c2ccc(O)cc2)on1 | 16.9%
O=S(=O)(c1cccc(S(=O)(=O)N2CCC(n3nnc4ccccc43)CC2)c1)N1CCCCC1 | 0.6%
CC(=O)Oc1ccc(C)cc1N1C(=O)c2ccc(C(=O)O)cc2C1=O | -10.1%
CCOC(=O)C1=C(C)N=c2s/c(=C\C(=O)OC)c(=O)n2C1c1ccc(OC)cc1 (stereo unspecified) | 6%
COC(=O)c1[nH]c2ccccc2c1NS(=O)(=O)c1ccc(OC)cc1OC | -1.9%
